# Laboratory results reported in the supplement of paper PMC10849652.
# The full data set covers some 8,800 targets. This sample favours those with a hit. About 0.5% of all pairs of compound and target were hits. Values without a mark were called inactive.
# Legend:
# Assay in all cases: log2 fold change, soluble protein after heating vs DMSO (PISA); higher = thermal stabilisation; K562 lysate, 10 uM; active = over 0.2 and 3.5 SD of the protein, either way, in both replicates (recomputed)
# [1] = compound: CC(=O)c1cnc2ccc(-c3cc(Cl)c(O)c(Cl)c3)nc2c1N[C@H]1CC[C@H](CN(C)C)CC1
# Method in brief: (§1)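 K562 pellets were dounce-homogenised in PBS pH 7.4 with 1 mM MgCl2, and the crude extract at 1 mg/mL protein was treated with 10 μM compound for 30 min. Aliquots were heated for 3 min across 48°C-58°C, pooled, and brought to 0.5% NP-40 at 4°C; soluble protein was the supernatant after 21,000xg for 90 min. Soluble protein was quantified by TMTpro 16plex LC-MS/MS with channel sums equalised, and reported as log2 fold change in thermal stability against DMSO controls, with values from duplicates.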
# ralimetinib = compound: CC(C)(C)Cn1c(N)nc2ccc(-c3[nH]c(C(C)(C)C)nc3-c3ccc(F)cc3)nc21 [ralimetinib]
# Method in brief: as §1
# [2] = compound: CC(C)(O)CC(=O)NCCn1ccc2ncnc(Nc3ccc(Oc4cccc(C(F)(F)F)c4)c(Cl)c3)c21
# Method in brief: as §1
# [3] = compound: CC(C)C1=C2N=C(C=C(N2N=C1)NCC3=CC=CC=C3)NCCCCCCN
# Method in brief: as §1
# [4] = compound: CC1=C(C(CC(=O)N1)C2=CC=C(C=C2)C(F)(F)F)C(=O)NC3=C(C=C4C(=C3)C=NN4)F
# Method in brief: as §1
# [5] = compound: CC1=C(C2=C(C=C1)C(=O)C3=CC=CC=C3N2CCCN)C
# Method in brief: as §1
# [6] = compound: CC1=C(C=C(C=C1)NC(=O)C2=CC(=CC=C2)C(C)(C)C#N)NC3=CC4=C(C=C3)N=CN(C4=O)C
# Method in brief: as §1
# [7] = compound: CC1=C(C=C(C=C1)NC(=O)C2=CC(=CC=C2)N(C)C)NC(=O)C3=CC=C(C=C3)O
# Method in brief: as §1
# [8] = compound: CC1=CC=C(C=C1)SC2=C3C=C(SC3=CN=C2)C(=O)N
# Method in brief: as §1
# vemurafenib = compound: CCCS(=O)(=O)Nc1ccc(F)c(C(=O)c2c[nH]c3ncc(-c4ccc(Cl)cc4)cc23)c1F [vemurafenib]
# Method in brief: as §1
# [9] = compound: CCCS(=O)(=O)Nc1ccc(F)c(C(=O)c2c[nH]c3ncc(Cl)cc23)c1F
# Method in brief: as §1
# [10] = compound: CC[C@@H]1C(=O)N(C)c2cnc(Nc3ccc(C(=O)NC4CCN(C)CC4)cc3OC)nc2N1C1CCCC1
# Method in brief: as §1
# volasertib = compound: CC[C@@H]1C(=O)N(C)c2cnc(Nc3ccc(C(=O)N[C@H]4CC[C@H](N5CCN(CC6CC6)CC5)CC4)cc3OC)nc2N1C(C)C [volasertib]
# Method in brief: as §1
# [11] = compound: CCn1c(C(=O)N(C2CC2)C2CC2)cc2c3c(ncn3C)c(Nc3cc(C)n(C)n3)nc21
# Method in brief: as §1
# [12] = compound: CCn1cc(-c2ccnc3[nH]c(-c4cccc(CN(C)C)c4)cc23)c(-c2ccc(NC(=O)N(C)C)cc2)n1
# Method in brief: as §1
# [13] = compound: CN1CCC(CNc2ccc3ncc(-c4cccc(OC(F)(F)F)c4)n3n2)CC1
# Method in brief: as §1
# saracatinib = compound: CN1CCN(CCOc2cc(OC3CCOCC3)c3c(Nc4c(Cl)ccc5c4OCO5)ncnc3c2)CC1 [saracatinib]
# Method in brief: as §1
# sotrastaurin = compound: CN1CCN(c2nc(C3=C(c4c[nH]c5ccccc45)C(=O)NC3=O)c3ccccc3n2)CC1 [sotrastaurin]
# Method in brief: as §1
# ibrutinib = compound: C=CC(=O)N1CCC[C@@H](n2nc(-c3ccc(Oc4ccccc4)cc3)c3c(N)ncnc32)C1 [ibrutinib]
# Method in brief: as §1
# barasertib = compound: CCN(CCCOc1ccc2c(Nc3cc(CC(=O)Nc4cccc(F)c4)[nH]n3)ncnc2c1)CCOP(=O)(O)O [barasertib]
# Method in brief: as §1
# Chain of UniProt Q96BI1 (Q96BI1 whole entry, looked up): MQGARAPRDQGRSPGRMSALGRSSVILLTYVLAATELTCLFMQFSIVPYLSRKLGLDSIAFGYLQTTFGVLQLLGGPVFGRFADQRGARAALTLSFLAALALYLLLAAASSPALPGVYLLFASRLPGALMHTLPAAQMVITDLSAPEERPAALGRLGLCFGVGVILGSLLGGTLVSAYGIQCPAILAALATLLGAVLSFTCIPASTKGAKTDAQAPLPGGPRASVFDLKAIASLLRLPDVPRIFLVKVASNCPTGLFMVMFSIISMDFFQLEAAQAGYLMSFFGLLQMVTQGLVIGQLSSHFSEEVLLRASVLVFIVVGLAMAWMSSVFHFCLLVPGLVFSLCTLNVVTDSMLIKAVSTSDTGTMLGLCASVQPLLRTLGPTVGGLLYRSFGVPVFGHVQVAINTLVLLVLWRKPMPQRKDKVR
# Chain of UniProt Q96BD0 (Q96BD0 whole entry, looked up): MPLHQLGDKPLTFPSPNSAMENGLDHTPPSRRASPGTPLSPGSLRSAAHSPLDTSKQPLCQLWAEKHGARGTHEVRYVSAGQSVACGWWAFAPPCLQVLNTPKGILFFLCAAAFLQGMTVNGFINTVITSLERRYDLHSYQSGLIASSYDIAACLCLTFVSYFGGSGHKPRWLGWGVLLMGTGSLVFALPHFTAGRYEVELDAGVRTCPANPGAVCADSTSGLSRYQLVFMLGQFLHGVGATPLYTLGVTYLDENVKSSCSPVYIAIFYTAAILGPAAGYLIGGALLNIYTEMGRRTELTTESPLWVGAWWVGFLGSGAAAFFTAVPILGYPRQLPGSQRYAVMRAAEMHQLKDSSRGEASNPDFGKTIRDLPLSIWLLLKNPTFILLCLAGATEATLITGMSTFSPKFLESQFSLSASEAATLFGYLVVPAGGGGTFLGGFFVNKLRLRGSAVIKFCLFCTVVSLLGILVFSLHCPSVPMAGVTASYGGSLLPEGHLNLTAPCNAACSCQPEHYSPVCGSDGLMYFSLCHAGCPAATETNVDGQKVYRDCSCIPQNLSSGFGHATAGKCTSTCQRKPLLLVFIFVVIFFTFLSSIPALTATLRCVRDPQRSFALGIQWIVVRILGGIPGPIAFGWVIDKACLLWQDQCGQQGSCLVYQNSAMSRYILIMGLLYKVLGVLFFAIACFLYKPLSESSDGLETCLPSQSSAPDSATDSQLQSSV
# Chain of UniProt Q9Y2D2 (Q9Y2D2 whole entry, looked up): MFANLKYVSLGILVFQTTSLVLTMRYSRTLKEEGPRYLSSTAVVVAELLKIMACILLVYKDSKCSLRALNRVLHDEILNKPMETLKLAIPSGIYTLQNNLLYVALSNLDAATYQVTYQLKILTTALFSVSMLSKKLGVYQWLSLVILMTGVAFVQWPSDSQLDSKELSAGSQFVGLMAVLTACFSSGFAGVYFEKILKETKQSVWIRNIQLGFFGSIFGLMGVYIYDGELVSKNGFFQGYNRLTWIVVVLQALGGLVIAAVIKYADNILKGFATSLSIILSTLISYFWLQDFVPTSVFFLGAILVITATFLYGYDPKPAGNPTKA
# Chain of UniProt P12931 (P12931 whole entry, looked up): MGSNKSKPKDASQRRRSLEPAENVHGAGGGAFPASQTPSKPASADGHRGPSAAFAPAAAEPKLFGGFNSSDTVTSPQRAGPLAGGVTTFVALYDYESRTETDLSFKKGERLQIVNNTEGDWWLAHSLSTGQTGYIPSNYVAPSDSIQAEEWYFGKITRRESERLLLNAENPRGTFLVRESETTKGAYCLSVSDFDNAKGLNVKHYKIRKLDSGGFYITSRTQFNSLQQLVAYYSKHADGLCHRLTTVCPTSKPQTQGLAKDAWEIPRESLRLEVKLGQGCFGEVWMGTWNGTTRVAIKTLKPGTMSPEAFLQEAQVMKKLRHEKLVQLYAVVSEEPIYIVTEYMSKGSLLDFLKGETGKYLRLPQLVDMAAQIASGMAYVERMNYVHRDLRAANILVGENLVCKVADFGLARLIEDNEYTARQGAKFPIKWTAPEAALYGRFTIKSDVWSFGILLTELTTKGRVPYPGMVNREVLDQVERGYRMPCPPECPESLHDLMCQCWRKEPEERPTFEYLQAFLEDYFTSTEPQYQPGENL
# Chain of UniProt O75182 (O75182 whole entry, looked up): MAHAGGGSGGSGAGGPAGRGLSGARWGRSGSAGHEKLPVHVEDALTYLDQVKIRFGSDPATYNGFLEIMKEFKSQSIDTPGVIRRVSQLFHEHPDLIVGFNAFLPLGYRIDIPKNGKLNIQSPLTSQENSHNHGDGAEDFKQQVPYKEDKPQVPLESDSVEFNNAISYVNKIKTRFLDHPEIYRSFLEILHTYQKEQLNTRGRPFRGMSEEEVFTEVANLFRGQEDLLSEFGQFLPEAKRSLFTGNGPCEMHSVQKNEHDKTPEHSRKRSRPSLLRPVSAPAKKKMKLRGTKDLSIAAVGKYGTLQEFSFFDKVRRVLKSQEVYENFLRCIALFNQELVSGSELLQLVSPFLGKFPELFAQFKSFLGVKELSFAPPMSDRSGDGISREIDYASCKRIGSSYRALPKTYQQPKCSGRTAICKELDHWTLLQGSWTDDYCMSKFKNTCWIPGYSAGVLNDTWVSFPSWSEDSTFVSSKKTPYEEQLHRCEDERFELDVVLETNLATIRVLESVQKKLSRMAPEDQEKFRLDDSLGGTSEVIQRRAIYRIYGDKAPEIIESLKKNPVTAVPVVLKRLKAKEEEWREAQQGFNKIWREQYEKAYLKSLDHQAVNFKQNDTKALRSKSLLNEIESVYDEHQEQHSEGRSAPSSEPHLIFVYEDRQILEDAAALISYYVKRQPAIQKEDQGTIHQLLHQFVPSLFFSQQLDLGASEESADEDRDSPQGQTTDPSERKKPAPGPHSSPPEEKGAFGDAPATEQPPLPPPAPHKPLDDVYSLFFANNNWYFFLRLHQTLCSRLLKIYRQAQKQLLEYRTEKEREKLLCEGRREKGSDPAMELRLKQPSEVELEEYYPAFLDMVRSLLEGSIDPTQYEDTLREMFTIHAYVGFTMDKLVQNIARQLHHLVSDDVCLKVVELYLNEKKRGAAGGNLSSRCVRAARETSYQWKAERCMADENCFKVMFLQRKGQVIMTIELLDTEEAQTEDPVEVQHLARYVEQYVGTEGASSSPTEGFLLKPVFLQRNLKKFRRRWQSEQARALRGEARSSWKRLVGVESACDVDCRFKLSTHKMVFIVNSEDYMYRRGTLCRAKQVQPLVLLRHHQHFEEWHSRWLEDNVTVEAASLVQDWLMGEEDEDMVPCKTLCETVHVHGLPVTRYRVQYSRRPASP
# Chain of UniProt Q9UHW9 (Q9UHW9 whole entry, looked up): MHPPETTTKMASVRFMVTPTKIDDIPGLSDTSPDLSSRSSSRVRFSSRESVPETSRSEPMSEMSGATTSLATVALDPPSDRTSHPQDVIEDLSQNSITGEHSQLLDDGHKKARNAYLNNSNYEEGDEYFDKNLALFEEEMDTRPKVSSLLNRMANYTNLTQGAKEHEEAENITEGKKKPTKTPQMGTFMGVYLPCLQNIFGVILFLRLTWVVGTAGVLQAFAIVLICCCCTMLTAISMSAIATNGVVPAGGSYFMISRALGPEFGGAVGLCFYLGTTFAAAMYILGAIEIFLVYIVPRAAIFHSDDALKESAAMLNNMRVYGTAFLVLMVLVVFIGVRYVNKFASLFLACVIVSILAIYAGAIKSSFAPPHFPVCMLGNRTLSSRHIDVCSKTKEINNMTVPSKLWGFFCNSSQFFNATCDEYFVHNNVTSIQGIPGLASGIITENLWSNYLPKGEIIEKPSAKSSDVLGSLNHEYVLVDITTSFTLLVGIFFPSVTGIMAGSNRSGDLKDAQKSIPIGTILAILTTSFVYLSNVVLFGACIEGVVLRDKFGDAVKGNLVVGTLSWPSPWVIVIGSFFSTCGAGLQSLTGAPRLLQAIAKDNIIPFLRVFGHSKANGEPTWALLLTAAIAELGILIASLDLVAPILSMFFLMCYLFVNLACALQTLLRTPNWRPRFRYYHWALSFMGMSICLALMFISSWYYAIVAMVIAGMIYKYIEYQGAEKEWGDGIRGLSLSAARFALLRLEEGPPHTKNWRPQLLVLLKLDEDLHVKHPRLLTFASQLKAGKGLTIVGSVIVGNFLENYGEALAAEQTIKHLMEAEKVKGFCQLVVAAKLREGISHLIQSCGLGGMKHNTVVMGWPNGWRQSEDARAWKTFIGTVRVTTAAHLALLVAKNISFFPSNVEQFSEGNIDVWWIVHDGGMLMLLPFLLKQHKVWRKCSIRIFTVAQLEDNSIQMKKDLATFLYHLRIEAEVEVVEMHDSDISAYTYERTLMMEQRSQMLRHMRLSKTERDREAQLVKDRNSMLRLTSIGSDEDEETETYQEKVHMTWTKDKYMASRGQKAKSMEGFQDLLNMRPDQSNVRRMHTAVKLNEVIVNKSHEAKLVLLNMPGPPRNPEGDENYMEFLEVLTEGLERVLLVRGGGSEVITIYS
# Chain of UniProt O95793 (O95793 whole entry, looked up): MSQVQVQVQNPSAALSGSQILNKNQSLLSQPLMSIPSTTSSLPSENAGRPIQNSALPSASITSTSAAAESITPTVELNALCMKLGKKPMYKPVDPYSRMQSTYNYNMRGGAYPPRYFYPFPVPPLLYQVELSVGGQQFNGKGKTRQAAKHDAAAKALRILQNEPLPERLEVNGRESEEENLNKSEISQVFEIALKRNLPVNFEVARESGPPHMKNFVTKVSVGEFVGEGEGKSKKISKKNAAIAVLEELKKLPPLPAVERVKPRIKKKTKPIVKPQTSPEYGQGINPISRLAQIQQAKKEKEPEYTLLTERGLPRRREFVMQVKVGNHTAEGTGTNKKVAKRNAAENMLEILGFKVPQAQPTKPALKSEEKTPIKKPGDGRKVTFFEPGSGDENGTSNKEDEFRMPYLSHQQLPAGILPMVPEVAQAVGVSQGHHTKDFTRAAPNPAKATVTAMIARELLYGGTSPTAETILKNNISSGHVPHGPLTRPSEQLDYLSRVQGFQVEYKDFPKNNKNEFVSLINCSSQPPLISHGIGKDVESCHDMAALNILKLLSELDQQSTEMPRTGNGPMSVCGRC
# Chain of UniProt Q15506 (Q15506 whole entry, looked up): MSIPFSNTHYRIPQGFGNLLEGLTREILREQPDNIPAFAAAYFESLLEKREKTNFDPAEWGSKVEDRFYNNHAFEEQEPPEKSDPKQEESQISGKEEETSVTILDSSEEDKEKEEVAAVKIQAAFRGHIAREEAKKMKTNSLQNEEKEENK
Target,log2 fold change [1],log2 fold change (ralimetinib),log2 fold change [2],log2 fold change [3],log2 fold change [4],log2 fold change [5],log2 fold change [6],log2 fold change [7],log2 fold change [8],log2 fold change (vemurafenib),log2 fold change [9],log2 fold change [10],log2 fold change (volasertib),log2 fold change [11],log2 fold change [12],log2 fold change [13],log2 fold change (saracatinib),log2 fold change (sotrastaurin),log2 fold change (ibrutinib),log2 fold change (barasertib)
SLC25A36 (UniProt Q96CQ1),-0.012,0.142,-0.048,0.1,0.044,-0.16,0.011,0.027,0.013,-0.272,0.007,0.113,-0.045,0.039,-0.016,0.035,-0.001,-0.055,–,–
SLC41A1 (UniProt Q8IVJ1),0.007,-0.003,0.112,-0.037,-0.023,–,-0.081,0.09,0.041,–,0.021,0.085,-0.084,0.035,0.083,0.06,–,0.082,–,–
STK38L (UniProt Q9Y2H1),–,-0.069,0.021,-0.019,-0.024,-0.019,0,0.056,–,–,–,-0.105,–,-0.047,–,–,-0.058,-0.01,–,–
STK26 isoform 3 (UniProt Q9P289),–,–,–,–,–,-0.157,-0.146,–,–,–,–,0.189,–,–,–,–,-0.046,-0.119,–,–
SPA17 (UniProt Q15506),0.028,0.006,-0.098,–,–,0.051,-0.053,0.026,-0.058,-0.013,-0.004,0.005,0.09,0.022,-0.639 (active),0.245,0.004,0.021,0.056,0.021
SHC1 (UniProt P29353),–,–,–,–,–,–,–,–,–,–,–,–,–,–,-0.2,-0.114,–,–,–,–
SHB (UniProt Q15464),-0.023,0.023,-0.025,-0.009,–,-0.01,0.023,-0.012,0.05,–,-0.049,–,0.072,0.113,-0.125,-0.162,0.003,-0.003,–,–
SMPD2 (UniProt O60906),0.01,-0.03,0.067,0.388,–,0.077,–,-0.113,0.058,–,0.179,0.051,0.032,-0.017,-0.003,-0.104,0.018,–,–,–
SIN3B (UniProt O75182),–,–,–,–,0.19,–,1.04,–,–,-0.042,–,-0.092,–,–,-0.061,0.267,–,-0.099,–,–
SNAPC2 (UniProt Q13487),–,0.002,-0.029,-0.032,-0.073,-0.071,-0.008,0.011,–,–,–,–,–,0.04,0.039,0.048,0.038,0.154,0.092,-0.211
SLC12A6 isoform 2 (UniProt Q9UHW9),0.016,-0.01,0.017,-0.018,–,0.027,0.063,-0.006,0.122,–,0.009,0.053,-0.178,-0.021,–,–,0.042,0.057,–,–
SLCO4A1 (UniProt Q96BD0),–,–,–,–,0.115,–,–,–,–,–,–,–,–,–,-0.015,0.042,–,–,0.081,0.037
SNRPD2 (UniProt K7EJB5),-0.004,0.142,-0.075,0.014,0.052,-0.022,-0.011,0.069,-0.01,0.061,-0.029,-0.085,0.026,0.112,–,–,-0.049,0.112,–,–
SPAG1 (UniProt Q07617),0.282,-0.017,-0.17,–,–,–,0.15,0.079,-0.198,0.041,0.028,–,-0.137,0.083,–,–,–,-0.02,0.034,0.018
SNIP1 (UniProt Q8TAD8),–,–,–,–,-0.062,–,–,–,–,–,–,–,–,–,–,–,–,–,–,–
TAF11 (UniProt Q15544),-0.013,0.027,0.008,–,0.015,0.115,0.052,0.072,-0.114,-0.055,0.166,0.14,0.037,0.086,-0.028,0.086,-0.021,0.026,–,–
SMC4 (UniProt C9JJ64),–,–,–,–,–,–,–,–,–,–,–,–,–,–,–,–,–,–,-0.146,0.152
SLC35A3 isoform 2 (UniProt Q9Y2D2),-0.034,-0.027,0.234,-0.027,-0.133,–,0.111,-0.025,0.051,-0.024,-0.031,0.056,0.005,-0.374,-1.1 (active),0.336,–,-0.026,–,–
SRC isoform 2 (UniProt P12931),-0.061,-0.035,0.075,0.052,–,0.07,–,0.042,0,–,0.166,0.045,-0.039,-0.024,0.184,-0.121,–,–,–,0.133
SMARCA4 isoform 4 (UniProt P51532),0.044,0.051,-0.022,-0.337,0.093,-0.018,-0.107,0.192,0.041,–,-0.047,0.049,0.043,-0.192,-0.086,0.057,0.119,0.325,–,–
SLC22A18 (UniProt Q96BI1),-0.047,–,–,0.049,–,–,0.02,–,0.011,0.026,0.046,0.044,0.08,–,0.026,-0.032,–,0.073,0.099,-0.059
TARDBP (UniProt K7EN94),–,–,–,–,–,–,–,–,–,0.008,–,-0.039,–,–,–,–,–,–,–,–
STAU1 isoform 3 (UniProt O95793),–,–,–,0.028,0.012,–,-0.064,–,–,–,–,–,–,–,-0.166,-0.016,–,0.092,-0.094,0.014
SLC39A13 (UniProt Q96H72),–,0.004,-0.137,-0.003,–,–,–,0.25,–,–,–,–,–,0.035,–,–,–,–,–,–
SLU7 (UniProt O95391),–,-0.013,-0.018,0.045,-0.029,-0.015,0,-0.031,–,-0.043,–,0.062,–,-0.004,-0.188,0.166,0.093,-0.027,-0.084,-0.07
TAOK2 isoform 2 (UniProt Q9UL54),–,–,–,–,0.034,–,–,–,–,–,–,–,–,–,–,–,–,–,–,–
STK17A (UniProt Q9UEE5),–,–,–,–,0.213,–,–,–,–,–,–,–,–,–,0.164,-0.109,–,–,–,–
STK17B (UniProt O94768),–,0.104,-0.004,0.162,0.054,-0.102,0.147,0.07,–,–,–,–,–,-0.451,–,–,-0.002,0.057,–,–
SNAP23 isoform 2 (UniProt O00161),-0.045,-0.071,0.095,-0.029,0.306,–,–,0.027,0.028,0.172,0.09,0.052,0.003,-0.029,0.123,-0.061,–,–,–,–
